Targets with a hit are over-represented here; the source holds about 7,900 in all. About 0.6% of all pairs of compound and target were hits.

Chain of UniProt P05937 (P05937 whole entry, looked up): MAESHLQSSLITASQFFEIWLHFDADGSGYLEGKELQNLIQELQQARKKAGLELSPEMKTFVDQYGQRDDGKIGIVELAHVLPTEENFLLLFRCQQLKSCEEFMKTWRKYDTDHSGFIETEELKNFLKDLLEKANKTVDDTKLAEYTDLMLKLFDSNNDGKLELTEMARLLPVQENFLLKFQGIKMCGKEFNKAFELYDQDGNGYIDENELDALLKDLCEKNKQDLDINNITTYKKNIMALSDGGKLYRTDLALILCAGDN
Chain of UniProt Q9H9S4 (Q9H9S4 whole entry, looked up): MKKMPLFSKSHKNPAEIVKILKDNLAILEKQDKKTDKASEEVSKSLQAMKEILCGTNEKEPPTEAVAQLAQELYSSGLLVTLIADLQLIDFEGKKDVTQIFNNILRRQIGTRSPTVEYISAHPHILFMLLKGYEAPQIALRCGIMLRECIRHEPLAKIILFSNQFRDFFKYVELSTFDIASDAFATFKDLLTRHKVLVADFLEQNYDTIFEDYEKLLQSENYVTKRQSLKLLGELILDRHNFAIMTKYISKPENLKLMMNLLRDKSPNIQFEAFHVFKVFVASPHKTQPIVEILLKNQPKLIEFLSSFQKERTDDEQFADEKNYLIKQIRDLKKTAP
Chain of UniProt O15182 (O15182 whole entry, looked up): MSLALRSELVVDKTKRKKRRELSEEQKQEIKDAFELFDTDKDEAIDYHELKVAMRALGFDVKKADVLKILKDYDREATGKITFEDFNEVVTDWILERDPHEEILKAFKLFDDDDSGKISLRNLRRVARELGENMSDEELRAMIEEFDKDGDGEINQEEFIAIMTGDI
Chain of UniProt Q10570 (Q10570 whole entry, looked up): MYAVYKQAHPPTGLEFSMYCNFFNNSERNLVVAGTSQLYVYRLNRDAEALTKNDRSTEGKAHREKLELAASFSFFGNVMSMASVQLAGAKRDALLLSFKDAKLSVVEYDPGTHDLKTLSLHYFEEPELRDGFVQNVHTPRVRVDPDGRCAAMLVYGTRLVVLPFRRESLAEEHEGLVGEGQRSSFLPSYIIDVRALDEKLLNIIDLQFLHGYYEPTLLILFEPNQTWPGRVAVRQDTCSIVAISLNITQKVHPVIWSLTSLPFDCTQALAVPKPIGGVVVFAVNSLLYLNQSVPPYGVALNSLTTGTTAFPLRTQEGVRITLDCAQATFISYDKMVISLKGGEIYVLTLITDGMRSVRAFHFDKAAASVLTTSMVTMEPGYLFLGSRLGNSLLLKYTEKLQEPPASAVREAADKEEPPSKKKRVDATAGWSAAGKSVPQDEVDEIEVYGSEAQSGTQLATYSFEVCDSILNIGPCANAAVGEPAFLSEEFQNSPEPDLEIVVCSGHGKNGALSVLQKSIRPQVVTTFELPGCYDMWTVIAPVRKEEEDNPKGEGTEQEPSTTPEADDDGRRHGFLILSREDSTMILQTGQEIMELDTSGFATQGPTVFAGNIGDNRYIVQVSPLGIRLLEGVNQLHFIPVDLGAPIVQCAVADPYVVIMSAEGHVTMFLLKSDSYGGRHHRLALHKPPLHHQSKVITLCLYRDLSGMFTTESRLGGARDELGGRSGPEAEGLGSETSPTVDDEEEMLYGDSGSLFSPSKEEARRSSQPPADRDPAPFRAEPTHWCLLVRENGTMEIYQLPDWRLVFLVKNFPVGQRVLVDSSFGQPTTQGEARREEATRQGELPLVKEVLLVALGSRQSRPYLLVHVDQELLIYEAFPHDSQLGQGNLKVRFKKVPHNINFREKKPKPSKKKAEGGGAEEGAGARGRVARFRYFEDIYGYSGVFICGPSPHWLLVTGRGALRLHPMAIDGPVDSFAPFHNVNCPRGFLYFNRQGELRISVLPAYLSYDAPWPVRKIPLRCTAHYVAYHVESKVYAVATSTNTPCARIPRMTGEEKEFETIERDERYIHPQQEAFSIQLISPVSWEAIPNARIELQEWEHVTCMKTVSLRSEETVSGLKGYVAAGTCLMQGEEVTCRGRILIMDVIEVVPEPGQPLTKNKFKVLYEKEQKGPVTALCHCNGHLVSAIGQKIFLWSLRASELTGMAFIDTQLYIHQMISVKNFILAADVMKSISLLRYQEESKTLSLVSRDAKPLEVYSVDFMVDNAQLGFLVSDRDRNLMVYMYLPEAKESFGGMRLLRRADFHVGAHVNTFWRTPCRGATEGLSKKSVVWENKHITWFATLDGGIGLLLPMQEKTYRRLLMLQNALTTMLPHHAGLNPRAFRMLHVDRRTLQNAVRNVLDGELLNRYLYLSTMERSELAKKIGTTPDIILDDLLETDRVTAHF
Chain of UniProt P55060 (P55060 whole entry, looked up): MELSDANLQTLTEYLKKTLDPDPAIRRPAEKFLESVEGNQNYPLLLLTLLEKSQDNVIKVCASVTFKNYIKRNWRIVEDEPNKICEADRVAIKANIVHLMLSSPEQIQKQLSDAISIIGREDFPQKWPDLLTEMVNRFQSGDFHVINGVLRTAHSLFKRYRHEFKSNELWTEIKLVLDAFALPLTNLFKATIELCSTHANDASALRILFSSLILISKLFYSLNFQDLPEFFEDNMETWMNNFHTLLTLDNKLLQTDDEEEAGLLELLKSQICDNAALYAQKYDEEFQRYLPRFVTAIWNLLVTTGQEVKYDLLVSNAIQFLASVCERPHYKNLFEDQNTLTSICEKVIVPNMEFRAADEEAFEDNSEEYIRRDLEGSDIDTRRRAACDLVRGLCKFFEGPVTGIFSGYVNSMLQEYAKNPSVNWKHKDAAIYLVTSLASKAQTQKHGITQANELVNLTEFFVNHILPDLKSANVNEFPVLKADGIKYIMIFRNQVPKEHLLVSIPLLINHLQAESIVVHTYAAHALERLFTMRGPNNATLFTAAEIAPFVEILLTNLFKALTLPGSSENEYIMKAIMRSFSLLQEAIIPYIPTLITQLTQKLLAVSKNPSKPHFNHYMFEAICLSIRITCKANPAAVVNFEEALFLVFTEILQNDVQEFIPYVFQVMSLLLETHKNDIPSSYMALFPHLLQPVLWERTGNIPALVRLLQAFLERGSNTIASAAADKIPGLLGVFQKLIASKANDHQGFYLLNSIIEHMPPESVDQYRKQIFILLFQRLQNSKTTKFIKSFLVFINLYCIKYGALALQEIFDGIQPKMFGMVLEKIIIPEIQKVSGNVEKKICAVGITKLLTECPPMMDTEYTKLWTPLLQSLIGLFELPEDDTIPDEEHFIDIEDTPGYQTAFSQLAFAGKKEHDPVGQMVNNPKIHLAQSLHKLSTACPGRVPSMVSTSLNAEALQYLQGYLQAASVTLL
Chain of UniProt P23786 (P23786 whole entry, looked up): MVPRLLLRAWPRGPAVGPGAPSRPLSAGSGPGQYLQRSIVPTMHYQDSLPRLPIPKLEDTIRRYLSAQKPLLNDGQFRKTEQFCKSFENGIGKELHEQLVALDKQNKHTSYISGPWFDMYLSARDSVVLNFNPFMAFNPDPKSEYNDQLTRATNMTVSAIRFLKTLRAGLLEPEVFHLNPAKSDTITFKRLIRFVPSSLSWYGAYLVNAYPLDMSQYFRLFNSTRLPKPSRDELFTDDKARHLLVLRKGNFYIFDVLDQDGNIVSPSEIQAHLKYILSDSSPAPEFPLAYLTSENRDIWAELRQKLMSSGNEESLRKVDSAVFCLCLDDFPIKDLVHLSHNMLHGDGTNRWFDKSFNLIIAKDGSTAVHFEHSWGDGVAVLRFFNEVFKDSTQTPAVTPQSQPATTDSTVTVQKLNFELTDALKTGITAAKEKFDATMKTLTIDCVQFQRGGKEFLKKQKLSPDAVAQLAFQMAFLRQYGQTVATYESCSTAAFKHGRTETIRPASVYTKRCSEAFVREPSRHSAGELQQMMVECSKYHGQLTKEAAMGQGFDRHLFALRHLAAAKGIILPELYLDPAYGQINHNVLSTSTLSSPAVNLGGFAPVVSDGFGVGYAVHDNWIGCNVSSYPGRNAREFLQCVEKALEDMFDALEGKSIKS
Chain of UniProt P21964 (P21964 whole entry, looked up): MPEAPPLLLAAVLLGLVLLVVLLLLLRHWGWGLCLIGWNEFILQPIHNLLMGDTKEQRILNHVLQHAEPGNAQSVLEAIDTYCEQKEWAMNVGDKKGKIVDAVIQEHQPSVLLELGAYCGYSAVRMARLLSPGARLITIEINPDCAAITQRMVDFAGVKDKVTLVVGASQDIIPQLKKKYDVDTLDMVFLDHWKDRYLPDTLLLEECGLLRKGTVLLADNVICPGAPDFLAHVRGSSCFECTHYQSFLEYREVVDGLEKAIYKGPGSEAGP
Chain of UniProt Q00587 (Q00587 whole entry, looked up): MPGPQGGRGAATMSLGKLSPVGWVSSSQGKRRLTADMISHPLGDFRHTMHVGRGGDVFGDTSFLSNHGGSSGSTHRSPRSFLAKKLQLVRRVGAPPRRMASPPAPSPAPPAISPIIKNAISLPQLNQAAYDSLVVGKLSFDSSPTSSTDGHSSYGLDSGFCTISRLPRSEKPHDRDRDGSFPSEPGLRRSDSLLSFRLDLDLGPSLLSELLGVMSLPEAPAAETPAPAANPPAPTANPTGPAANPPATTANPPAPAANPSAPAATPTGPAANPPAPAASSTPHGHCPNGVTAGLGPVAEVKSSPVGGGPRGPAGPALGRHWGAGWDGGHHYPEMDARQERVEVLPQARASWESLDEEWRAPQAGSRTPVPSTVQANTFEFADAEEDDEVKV
Chain of UniProt P19784 (P19784 whole entry, looked up): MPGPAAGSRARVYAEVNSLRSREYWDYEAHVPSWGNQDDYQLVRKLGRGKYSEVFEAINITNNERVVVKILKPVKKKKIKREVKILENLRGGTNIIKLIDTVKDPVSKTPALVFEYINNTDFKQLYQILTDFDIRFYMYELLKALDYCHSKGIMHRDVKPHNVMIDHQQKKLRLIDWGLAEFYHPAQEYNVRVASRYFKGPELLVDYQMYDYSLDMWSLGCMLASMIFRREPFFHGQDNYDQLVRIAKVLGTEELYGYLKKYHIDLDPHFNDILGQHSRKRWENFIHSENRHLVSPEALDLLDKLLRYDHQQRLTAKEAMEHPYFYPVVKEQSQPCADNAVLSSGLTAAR
Chain of UniProt O75956 (O75956 whole entry, looked up): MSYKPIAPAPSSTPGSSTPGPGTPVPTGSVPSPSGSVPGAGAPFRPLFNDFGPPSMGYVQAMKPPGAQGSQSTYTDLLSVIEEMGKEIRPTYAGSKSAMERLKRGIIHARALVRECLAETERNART

Compound in this assay: c1cn2cc(-c3ccc4cn[nH]c4c3)nc(Nc3ccc(N4CCOCC4)cc3)c2n1 [entospletinib]
As to the kind of experiment: log2 fold change, soluble protein after heating vs DMSO (PISA); higher = thermal stabilisation; K562 cells, 10 uM, 30 min; active = over 0.2 and 3.5 SD of the protein, either way, in both replicates (recomputed). In a few lines: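 K562 cells at 2×10^6 cells/mL were given 10 μM compound for 30 min. Aliquots then went through 3 min of heating across 48°C-58°C, were pooled, and were extracted in PBS with 0.5% NP-40 at 4°C, and the supernatant after 21,000xg for 90 min was quantified by TMTpro 16plex LC-MS/MS with channel sums equalised. Thermal stability relative to control samples, from duplicates, is given as log2 fold change.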
On to CDC42BPB (UniProt Q9Y5S2), for which the log2 fold change is -0.245 (inactive).

Turning to CHCHD4 isoform 2 (UniProt Q8N4Q1), the log2 fold change is 0.036 (inactive). Then CSE1L (UniProt P55060), with -0.003 (inactive); and CLPX (UniProt O76031), with -0.002 (inactive). With CPQ (UniProt Q9Y646), the log2 fold change was 0.011 (inactive). C19orf53 (UniProt Q9UNZ5): the log2 fold change was 0.099 (inactive). CHD4 isoform 2 (UniProt Q14839): the log2 fold change is 0.007 (inactive). For CPSF1 (UniProt Q10570), the log2 fold change was 0.037 (inactive). On to CALB1 (UniProt P05937), for which the log2 fold change was -0.016 (inactive).

For CS (UniProt O75390), the log2 fold change is 0.005 (inactive). Take CHP1 (UniProt Q99653): the log2 fold change was 0.044 (inactive).

As for CDC42BPA isoform 6 (UniProt Q5VT25), the log2 fold change is 0.112 (inactive). Take CDCA2 (UniProt Q69YH5): the log2 fold change is -0.013 (inactive). Take CNN1 (UniProt P51911): the log2 fold change is -0.067 (inactive). In the case of CFAP36 isoform 2 (UniProt Q96G28), the log2 fold change was 0.116 (inactive). With CAB39L (UniProt Q9H9S4), the log2 fold change is 0.154 (inactive). Consider CNDP2 (UniProt Q96KP4), for which the log2 fold change was 0.03 (inactive). For CHAF1A (UniProt Q13111), the log2 fold change was -0.126 (inactive). Take CETN3 (UniProt O15182): the log2 fold change was 0.025 (inactive). Then CSNK2A2 (UniProt P19784), with 0.096 (inactive); and CDK2AP2 (UniProt O75956), with 0.101 (inactive); and C4A (UniProt P0C0L4), with 0.149 (inactive). In the case of CHST11 (UniProt Q9NPF2), the log2 fold change is -0.1 (inactive). On to CLSPN (UniProt Q9HAW4), for which the log2 fold change was 0.057 (inactive).

On to CDC42EP1 (UniProt Q00587), for which the log2 fold change is -0.089 (inactive).

Regarding CPT2 (UniProt P23786), the log2 fold change was 0.206 (inactive).

For CNN2 (UniProt Q99439), the log2 fold change was -0.011 (inactive). Then CETN2 (UniProt P41208), with 0.057 (inactive); and CDK19 (UniProt Q9BWU1), with -0.013 (inactive); and CIR1 (UniProt Q86X95), with 0.024 (inactive). Then CCDC57 (UniProt Q2TAC2), with -0.044 (inactive); and COMT (UniProt P21964), with 0.017 (inactive). Then CLPP (UniProt Q16740), with 0.01 (inactive); and CLCN3 (UniProt P51790), with -0.003 (inactive). As to CDK16 isoform 2 (UniProt Q00536), the log2 fold change was -0.022 (inactive). With CMTR1 (UniProt Q8N1G2), the log2 fold change was -0.016 (inactive).

CCNK isoform 4 (UniProt O75909): the log2 fold change was 0.037 (inactive). As to CASC3 (UniProt O15234), the log2 fold change is 0.485 (active).
